The full ranking holds about 33,000 sequences; the median of “E-score (-0.5 to 0.5)” is about -0.011, and the highest 2% start at about 0.28. For the sample, the highest values were picked, then their nearest neighbours and some sequences at random.
The sequences below were run against T1, Gcr1 (UniProt P07261) (assay: PBM E-score (8-mer binding enrichment) (E-score (-0.5 to 0.5)); higher = stronger / more preferred TF binding). Details: protein concentration: 100 nM; construct: GST-full length.
T1 sequence: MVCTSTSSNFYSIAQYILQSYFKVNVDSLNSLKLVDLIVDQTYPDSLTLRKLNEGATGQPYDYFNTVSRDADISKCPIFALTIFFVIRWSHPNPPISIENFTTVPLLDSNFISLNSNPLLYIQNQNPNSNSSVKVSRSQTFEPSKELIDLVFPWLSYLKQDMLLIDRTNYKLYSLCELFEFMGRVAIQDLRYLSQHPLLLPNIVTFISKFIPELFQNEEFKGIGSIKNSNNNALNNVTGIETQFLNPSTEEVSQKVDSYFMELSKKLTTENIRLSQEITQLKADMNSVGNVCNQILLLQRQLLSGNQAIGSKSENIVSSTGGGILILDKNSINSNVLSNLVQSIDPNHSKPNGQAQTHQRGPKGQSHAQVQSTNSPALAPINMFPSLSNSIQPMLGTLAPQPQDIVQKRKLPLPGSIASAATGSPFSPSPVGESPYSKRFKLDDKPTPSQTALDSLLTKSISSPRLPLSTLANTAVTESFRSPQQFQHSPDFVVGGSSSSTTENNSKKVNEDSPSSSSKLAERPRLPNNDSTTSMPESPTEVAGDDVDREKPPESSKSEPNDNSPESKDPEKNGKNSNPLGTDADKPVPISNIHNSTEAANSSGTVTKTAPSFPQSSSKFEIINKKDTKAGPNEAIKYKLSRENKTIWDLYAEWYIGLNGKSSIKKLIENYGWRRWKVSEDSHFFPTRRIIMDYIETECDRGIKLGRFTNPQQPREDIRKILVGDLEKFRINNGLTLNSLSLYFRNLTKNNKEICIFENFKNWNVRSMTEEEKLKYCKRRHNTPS
Summary of the method: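 Bound GST-tagged yeast transcription factors, applied at about 100-200 nM to double-stranded universal all-10-mer Agilent arrays, were detected with fluorescent anti-GST. Scans were normalised with masliner. A modified Wilcoxon-Mann-Whitney statistic, the E-score, was assigned to each ungapped eight-base word pooled with its reverse complement by the Universal PBM Analysis Suite.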
With ACGGGGGC the “PBM E-score” value was -0.08. For ATACCTTG, the “PBM E-score” value was -0.108. In the case of GGATATCC, the “PBM E-score” value is reported as -0.206. With AGCGCCAA the “PBM E-score” value was 0.124. For ATGCTGGA, the “PBM E-score” value was 0.0516. In the case of AATAAGAT, the “PBM E-score” value is reported as 0.0233. CGGCGCCG was tested, and the “PBM E-score” value was 0.113. For AGGCTCCC, the “PBM E-score” value was 0.24. In the case of TAGTGGAA, the “PBM E-score” value is reported as 0.42. With AGGCTTCA the “PBM E-score” value was -0.0957. In the case of ACTTCCAG, the “PBM E-score” value is reported as 0.377. For AAGCTCCG, the “PBM E-score” value was 0.00534. AATTTGGA was tested, and the “PBM E-score” value was 0.263. In the case of CGGAGTCA, the “PBM E-score” value is reported as -0.00995. In the case of GCGCAGCC, the “PBM E-score” value is reported as 0.292. CGAGGGGC was tested, and the “PBM E-score” value was 0.0171. With AGCATCTG the “PBM E-score” value was 0.115. For AGTGGTAG, the “PBM E-score” value was 0.318. With CCGGAAGC the “PBM E-score” value was 0.439. With CGCCGCAG the “PBM E-score” value was 0.103. For AAGAGGAT, the “PBM E-score” value was 0.0595. For GATTCCCC, the “PBM E-score” value was 0.289. With GGAGCCCC the “PBM E-score” value was 0.265. AGGGAAGA was tested, and the “PBM E-score” value was -0.198. With AGCGCCCG the “PBM E-score” value was 0.272. In the case of AGGCCAGG, the “PBM E-score” value is reported as -0.25. For CGTATGAC, the “PBM E-score” value was 0.0685. In the case of CCTGGAAG, the “PBM E-score” value is reported as 0.0765. For GAACCGGA, the “PBM E-score” value was 0.183. CGCCCTAG was tested, and the “PBM E-score” value was 0.143. For GCATCCAC, the “PBM E-score” value was 0.452. AGAGCTTC was tested, and the “PBM E-score” value was 0.267. In the case of AGGCATCC, the “PBM E-score” value is reported as 0.387. With CTATGCTA the “PBM E-score” value was -0.075. In the case of CAAGCCGC, the “PBM E-score” value is reported as -0.00721. For ACACTTAG, the “PBM E-score” value was -0.0488. With AGTGGCAG the “PBM E-score” value was 0.287. With AGGAATGG the “PBM E-score” value was 0.0654. AGGGAAAA was tested, and the “PBM E-score” value was 0.108. AATGGGAA was tested, and the “PBM E-score” value was 0.132. For ATTCCAAC, the “PBM E-score” value was 0.221. In the case of CCAATACC, the “PBM E-score” value is reported as 0.205. In the case of AGGGCTCC, the “PBM E-score” value is reported as 0.143. GGTGCTTA was tested, and the “PBM E-score” value was 0.259. With CACGCAGC the “PBM E-score” value was 0.295. In the case of CCCCTGTA, the “PBM E-score” value is reported as 0.284. With CCAGCAGC the “PBM E-score” value was 0.272. In the case of AAGCACCG, the “PBM E-score” value is reported as 0.0663. With ACTTTGCA the “PBM E-score” value was -0.0113. GGGTTAAC was tested, and the “PBM E-score” value was 0.0316. AGCTTCCG was tested, and the “PBM E-score” value was 0.433. AAAACCGT was tested, and the “PBM E-score” value was 0.0768. With AAAGCCGC the “PBM E-score” value was 0.0398. For AATTAGGG, the “PBM E-score” value was -0.012. CAGACGCC was tested, and the “PBM E-score” value was 0.329. With CCCCGTTC the “PBM E-score” value was -0.082. With AATGCCCG the “PBM E-score” value was -0.207. AGCTTCAT was tested, and the “PBM E-score” value was 0.0447. With GTTCCAAA the “PBM E-score” value was 0.302. GCCTTCGA was tested, and the “PBM E-score” value was -0.126. With ACGCGCCC the “PBM E-score” value was 0.352. For CGGGATAA, the “PBM E-score” value was 0.0532. GAGGAATC was tested, and the “PBM E-score” value was 0.345. With ATTAGTGA the “PBM E-score” value was 0.0812. With CGAGAGGA the “PBM E-score” value was -0.113. In the case of GGGGGACA, the “PBM E-score” value is reported as 0.0151. With CCCTGTAG the “PBM E-score” value was 0.107. With AAGCACCT the “PBM E-score” value was 0.106. For AGCGCCGA, the “PBM E-score” value was 0.0415. For CGCATCTA, the “PBM E-score” value was 0.204. In the case of GCTAGCAC, the “PBM E-score” value is reported as -0.0767. GAAGCTAA was tested, and the “PBM E-score” value was 0.312. In the case of TCCTGTAA, the “PBM E-score” value is reported as 0.354. With AGCACCCC the “PBM E-score” value was 0.131. For GCGGCACC, the “PBM E-score” value was 0.324. With GAACCCCA the “PBM E-score” value was 0.344. For ATTTTAGG, the “PBM E-score” value was 0.249. CGCTGCCA was tested, and the “PBM E-score” value was 0.185. AGCGTCTG was tested, and the “PBM E-score” value was 0.175. AGGAAGCA was tested, and the “PBM E-score” value was 0.13. With GAGAATCC the “PBM E-score” value was 0.236. AAAGCTAA was tested, and the “PBM E-score” value was -0.0138. With AATACAAG the “PBM E-score” value was 0.293. In the case of GTCCTGTA, the “PBM E-score” value is reported as 0.168. For GGCTGCAA, the “PBM E-score” value was 0.128. With TGGACCCA the “PBM E-score” value was 0.104. For GTATCTAA, the “PBM E-score” value was 0.16. In the case of ATAAGAAC, the “PBM E-score” value is reported as 0.269. In the case of CGCGGCTC, the “PBM E-score” value is reported as 0.117. In the case of ACTTAACC, the “PBM E-score” value is reported as -0.196. CTGGATTC was tested, and the “PBM E-score” value was 0.361. With CCCAATAA the “PBM E-score” value was 0.0668. In the case of AGGGCTTC, the “PBM E-score” value is reported as 0.339. For AGGTGCCC, the “PBM E-score” value was 0.395. For CGCGAACA, the “PBM E-score” value was -0.00841. AACTAGTT was tested, and the “PBM E-score” value was 0.0246. In the case of ACTCGTTC, the “PBM E-score” value is reported as -0.0676. For AGTAACCG, the “PBM E-score” value was 0.184. For CAGCCACG, the “PBM E-score” value was 0.12. AGGAGTCG was tested, and the “PBM E-score” value was -0.069. AACGTCGC was tested, and the “PBM E-score” value was -0.00983. With ACCTGTAC the “PBM E-score” value was 0.0266. AATTCCAG was tested, and the “PBM E-score” value was 0.274. For AGGCTCGC, the “PBM E-score” value was -0.213. In the case of CGACTGGC, the “PBM E-score” value is reported as -0.241. In the case of ACGCGCCA, the “PBM E-score” value is reported as 0.196. In the case of CAACCAAA, the “PBM E-score” value is reported as 0.313. GCAACCAA was tested, and the “PBM E-score” value was 0.302. With AAAAGCCC the “PBM E-score” value was -0.194. GCGTTCAC was tested, and the “PBM E-score” value was 0.00885. With ATATGCGA the “PBM E-score” value was 0.0152. For ATCCAATA, the “PBM E-score” value was 0.303.

Reference: the supplement of paper PMC3334620
